PBM binding z-score data for 40 sequences are collected here from the supplement of paper PMC6555819.

The experiment relates to PPARg:RXRa 90nM:30nM, anti-RXR (NR concentration 90 nM, RXRa partner concentration 30 nM). The experiment in a line: PBM binding z-score (relative to random genomic background probes); higher = stronger binding; sequences stand for … in GC…GCGATTGACAGCGTAGAATGAAGG
The method, boiled down:
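Antibodies against each partner of ligand-free nuclear receptor dimers (one per run) detected binding on custom Agilent 4×180K protein-binding microarrays after 1 h incubation. The double-stranded probes had 34-nt variable regions carrying direct-repeat seeds, single-nucleotide variants, half-site ablations and random human genomic background sequences. Binding z-scores, from regression-normalized fluorescence, use the random background probes as reference.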
In turn, GCATATAGGTAATACAAGGTAAAAGTCCGATTGT had a PBM binding z-score of 0.325.
For ACTCGGAGGAGAAAGGTCAGAGCTACGCCAGTGA, the PBM binding z-score was 4.29.
As to CCTTACTGGTCACTGACAGGTTATAGCATTTGGA, the PBM binding z-score was found to be 0.378.
As for ATCTCTAGGGAAAAGTTCAGTGAATCCCGAGGAT, the PBM binding z-score was 5.64.
For TCACGGAGGACACGAAGGTCAGAGCTTTCCAGAG, the PBM binding z-score stood at 1.87.
To CGTACTAGGTCAGAACAGGACAGTGAAGGATGAT belongs 2.31; to CGAACTAGGTTAAGGACAGTGAATCTCCGCACGC, 2.08.
With TCAGACAGGTGAAGGTAACTCTGGTACGCAGTCG, the PBM binding z-score was found to be 2.66.
To TAGCCTAGATCATGCGGGCCAGTATAGTGTCGGC belongs -0.742; to AATACAGGGTCATCGTAGGCAAGAGTACGCACAG, 4.97; to ATCTCTAGGTCAGACTCAGTTCAGTGAAGAACGC, 2.1.
CCAGACAGGTGAGTAGGTAACTCAGCCTCGATTA displayed a PBM binding z-score of 0.0174.
TCTGCTAGCTCAGTTGGTCAGCTAACGAGCTGCC showed a PBM binding z-score of 0.449.
In turn, CTACCAAGGTGAACAAGCTCGTTGATTACTATTC gave a PBM binding z-score of 0.167.
In the case of CCGATTGGGGCAGAAAGGTTACCATACCATCCGG, the PBM binding z-score came to 3.56.
The figure for ATATGTAGATTACATCCGGGTCATTCAGGCTATG is 1; for CCTCGGAGGACATAAGGTCAGAGCTGTCCGCTTT it is 0.319.
In the case of TCTTGTAGATCAAGCTGGTTAAGAAAGCCTGAGT, the PBM binding z-score came out at 1.73.
With AGAATGAGTTTAAGATCAGGGAAACAGAATACAT, the PBM binding z-score turned out to be 0.0165.
As for ATACCAAGGTGATCGTGAGGTCGTTGAGACTAAC, the PBM binding z-score is -0.0872.
Take GCTCGGAGGACATGGTCAGAGCTTTGTCCGTAGA: the PBM binding z-score is -1.09.
CCGAGTAGGTTATGGGGCATACAGGCAACGGTGA displayed a PBM binding z-score of 4.38.
For the sequence CGTCCAAGGTCAAAGGTCAGTTAAGAGATGACGG, the PBM binding z-score stood at 9.07.
CTAGCAAGGTGAACAAGGTCGTTGATTACTATTC yielded a PBM binding z-score of 0.796.
ACAGACAGGTGATGATGGTAACTCAGGCTATCAT: the PBM binding z-score is 0.135.
To CAAACTAGGTCACAGAGGTCCAAGTCCGTGCGTA belongs 7.32; to TAGCCTTGGTCATGCGGGCCAGTATAGTGTCGGC, -0.995.
CCAGACAGGTGAATGGTAACTCAGTCTGGTACGC displayed a PBM binding z-score of -0.216.
For GCTGATAGGTCAACTGATGGTCAGCTAAAGCTCG, the PBM binding z-score is 2.96.
Turning to AGAACGAGGGCCCGCTGAGTTGATAGCAGAGTAG, the PBM binding z-score was -1.55.
The figure for ATATGTAGGTTACGGGTCATTCAGGTTGGTTCGC is 8.55.
To CCTCCAAGGTCAATGCTAGGTCAGTGAAAGCATT belongs 3.28.
Sequence CCTCGGAGGAAAGAAGGTCAGAGCTGTCCGCTTT had a PBM binding z-score of 0.12.
ACTACCAGGCCAAGGGTCACTCAAGATTAGTCCG came in with a PBM binding z-score of 7.73.
Sequence CCGACTGGGGCATAAGGTTAGCATAAGCCAGCCC gave a PBM binding z-score of 1.83.
The figure for TCTTGTAGATCAAAGGTTAAGATAGCCGAAGCCT is 9.71.
To ACTATTTGGTCAGCTGAGGTCACACACAATTCGG belongs 1.66; to CGTTAAAGTTCAACTAAGGTAACGTAAAGCACGC, 3.27; to AGTCAATGTTCACTAGGTAACGTAAGATTCAGCT, 0.302.
The sequence AGTCAAAGTTCACTAGTTAACGTAAGATTCAGCT showed a PBM binding z-score of 4.89.
